Test results as given in PubChem BioAssay AID588456 (National Center for Advancing Translational Sciences (NCATS), 2011).
The campaign covered roughly 390,000 compounds. About 55 (0.01%) were called active. Not all results are given here. Values without a mark were called inactive. Calls come from the whole dose curve; as a rule, active = well fitted inhibition curve with a large enough effect; inconclusive = small, poorly fitted or top-dose-only effect; inactive = no such curve, though single readings can be large or run the other way.

molecular target: Thioredoxin reductase 1, cytoplasmic (Rattus norvegicus) (UniProt O89049); assay: qHTS Assay for Substrates of Mammalian Selenoprotein Thioredoxin Reductase 1 (TrxR1): qHTS; conditions: purified TrxR1 substrate turnover, NADPH consumption readout; series mostly up to 114 µM; activity change, negative = substrate turnover: at the top concentration; note: nearly all actives have a fitted effect of over 50% in size
Text: The selenoprotein thioredoxin reductase (TrxR; EC 1.8.1.9) is a FAD containing homodimeric pyridine nucleotide-disulfide oxidoreductase with many cellular roles. Together with NADPH and its prime substrate thioredoxin (Trx), the enzyme forms the core of the Trx system. The mammalian Trx system exerts a wide spectrum of functions including redox regulation, antioxidant defense, regulation of transcription factors as well as support of cell growth and replication. Many of these functions involve the reduction of Trx, which may subsequently reduce a number of different substrates including ribonucleotide reductase, peroxiredoxins or NFkB. Mammalian TrxR itself also has a broad substrate specificity, reducing both protein and non-protein substrates, including low molecular weight compounds such as dehydroascorbate, lipoic acid, ubiquinone, and juglone. In addition, several drugs in clinical use for anticancer treatment are indeed known to target TrxR1.
This BioAssay is a validation of an NADPH fluorescence-based, dual-purpose qHTS rTrxR1 assay designed to find potential inhibitors and substrates of rTrxR1. For this particular BioAssay, actives are potential substrate. See related BioAssay for inhibition data deposition.
NIH Molecular Libraries Probe Production Network [MLPCN]
NIH Chemical Genomics Center [NCGC]
Assay Provider: Elias Arner, Karolinska Institute
Assay protocol: 2 uL of reagents (buffer in column 4 as negative control and 90 nM rTrxR1 in columns 1-3 and 5-48) were dispensed into Greiner black solid-bottom 1,536-well assay plates, followed by 1 uL of NADPH (400 uM final concentration) to each well. The plates were centrifuged at 1000 rpm for 15 seconds and subsequently incubated for 5 min at room temperature (~22 deg C) to allow for rTrxR1 reduction. Compounds (23 nL) were then transferred via Kalypsys pin tool equipped with 1536-pin array (10 nL slotted pins, V&P Scientific, San Diego, CA). In addition, a duplicate 2-fold serial dilution of the control compounds auranofin, a known gold-based TrxR1 inhibitor, and juglone (5-hydroxy-1,4-naphthoquinone), a natural TrxR1 substrate, were pin-transferred to columns 2 and 3, respectively. After incubation for 15 min at room temperature (~22 deg C), 1 uL of selenite (400 uM final concentration) were dispensed to each well. The plate was immediately transferred to a ViewLux high-throughput CCD imager (PerkinElmer), wherein kinetic measurements of NADPH fluorescence (Ex 340 nm, Em 450 nm) were acquired (8 minute kinetic read, see Table 1). Read 1 was utilized to assess the capacity of a compound to serve as an rTrxR1 substrate, i.e. a decrease in NADPH fluorescence compared to the no-compound background is an indication of a substrate behavior for that particular compound. For inhibitory activity of a compound, delta values, computed as the difference in fluorescence intensity between the first and last reads of an 8-minute time kinetic window, were used. All reagents were diluted in an assay buffer consisting of 50 mM Tris-HCl, pH 7.5, 2 mM EDTA, and 0.01% Tween-20.
Throughout the screen, reagent bottle and all liquid lines were made light-tight to minimize reagent degradation. All screening operations were performed on a fully integrated robotic system (Kalypsys, San Diego, CA) containing one RX-130 and two RX-90 anthropomorphic robotic arms (Staubli, Duncan, SC). Library plates were screened starting from the lowest and proceeding to the highest concentration, and a 'double-pinning' step of the highest concentration was required to access higher concentrations of compounds. Vehicle-only plates, with DMSO being pin-transferred to the columns 5-48, were inserted uniformly at the beginning and the end of each library in order to monitor and record any shifts in the background, which can be affected by reagent dispensers or loss in enzyme activity over time. […]
% is set by controls: 0 for no effect and ±100 for the full control effect.

Chain of Thioredoxin reductase 1, cytoplasmic (Rattus norvegicus) (O89049 whole entry, looked up): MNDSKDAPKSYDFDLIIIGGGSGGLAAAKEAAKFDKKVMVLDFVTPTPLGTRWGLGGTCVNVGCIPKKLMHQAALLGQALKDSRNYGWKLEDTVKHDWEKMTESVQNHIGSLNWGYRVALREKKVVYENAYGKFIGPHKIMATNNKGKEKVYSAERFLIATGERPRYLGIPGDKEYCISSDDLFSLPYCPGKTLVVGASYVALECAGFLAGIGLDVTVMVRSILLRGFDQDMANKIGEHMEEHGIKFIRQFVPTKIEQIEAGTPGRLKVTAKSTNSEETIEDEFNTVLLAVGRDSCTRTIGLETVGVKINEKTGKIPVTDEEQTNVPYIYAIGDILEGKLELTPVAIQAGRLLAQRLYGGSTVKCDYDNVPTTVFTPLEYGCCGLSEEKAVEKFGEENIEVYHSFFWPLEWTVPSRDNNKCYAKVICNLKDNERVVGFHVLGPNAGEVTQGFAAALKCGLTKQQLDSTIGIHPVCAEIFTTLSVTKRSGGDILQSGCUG

Q: `COc1ccc(S(=O)(=O)Nc2cccc3cccnc23)c(N)c1` was tested. Which “activity change, negative = substrate turnover” value (“activity change” below) did it give?
A: -1.46%

Q: How did the “activity change” value turn out when `Cc1cccc(-c2nnc(SC(C)C(=O)Nc3ccccc3)n2C)c1` (stereo not drawn) was run?
A: 6.08%

Q: For `CCn1c(C)c(C)c2cc(C(=O)NCCc3cc(OC)ccc3OC)ccc21`, which “activity change” value is on record?
A: 5.36% [at 57.1 µM]

Q: Which “activity change” value does the source give for `Cc1csc[n+]1CCC1CCCCC1` here?
A: 10.5%

Q: How did the “activity change” value turn out when `CC(C)(C)C1CCC(NC(=O)c2cnn3c2NC(=C2CC2)C=C3C(F)F)CC1` (stereo not drawn) was run?
A: 3.26%

Q: `O=[N+]([O-])c1ccc(S(=O)(=O)N2CCN(c3nc(-c4ccccc4)nc4ccccc34)CC2)cc1` was tested. Which “activity change” value did it give?
A: -1.75%

Q: Which “activity change” value does the source give for `Cc1cccc(-n2ccnc2SCC(=O)Nc2cc(C(F)(F)F)ccc2Cl)c1` here?
A: -2.94% [at 57.1 µM]

Q: Which “activity change” value does the source give for `CN1CCN(/[N+]([O-])=N/Oc2ccc([N+](=O)[O-])cc2[N+](=O)[O-])CC1` here?
A: -6.58%

Q: `COc1cc2nc(N3CCCN(C)CC3)nc(NC(C)C)c2cc1OC` was tested. Which “activity change” value did it give?
A: 31.6%

Q: How did the “activity change” value turn out when `CN(N=O)c1ccc(C=C2c3ccccc3-c3ccccc32)cc1` was run?
A: -1.85%

Q: With `COc1ccc(-c2nc(=N)sn2-c2ccccc2)cc1` as the molecule, how does the “activity change” value read?
A: -8.32%

Q: `CN(C)c1ccc(/C=C/c2c3ccccc3nc3ccccc23)cc1` was tested. Which “activity change” value did it give?
A: 6.6%

Q: Which “activity change” value does the source give for `CN(C)c1cc2c(Nc3ccc4c(cnn4Cc4ccccc4)c3)ncnc2cn1` here?
A: -3.11% [at 57.1 µM]

Q: Which “activity change” value does the source give for `CC(C)(C)n1ncc2c(=O)n(Cc3ccc(C(=O)c4ccccc4)cc3)cnc21` here?
A: -4.32%

Q: `CC(C)(C)OC(=O)N(Cc1ccco1)S(=O)(=O)c1ccccc1Br` was tested. Which “activity change” value did it give?
A: -4.16%

Q: For `CC(=O)c1ccc[n+](C(C)CCC(C)[n+]2cccc(C(C)=O)c2)c1` (stereo not drawn), which activity change, negative = substrate turnover is on record?
A: 4.01% [at 0.0914 µM]

Q: With `CCOc1ccc(CCNC(=O)c2csc3c2CCCCC3)cc1` as the molecule, how does the “activity change” value read?
A: -1.88%

Q: `CN(C(=N)N)c1ccc(/C=C2\C=Cc3ccccc32)cc1` was tested. Which “activity change” value did it give?
A: -3.13%

Q: `Cc1cccc(-n2ncc(C(=O)N3CCc4ccccc4C3)c2C2CCN(C(=O)OC(C)(C)C)CC2)c1` was tested. Which “activity change” value did it give?
A: -7.64%

Q: Which “activity change” value does the source give for `Cc1cccc(NC(=O)CSc2nc3c(oc4ccccc43)c(=O)n2-c2ccc(F)cc2)c1` here?
A: -1.84%

Q: With `COc1cc(CNCCSc2nnnn2C)ccc1OCc1c(F)cccc1Cl` as the molecule, how does the activity change, negative = substrate turnover read?
A: 7.47% [at 11.4 µM]

Q: How did the “activity change” value turn out when `CC1(C)Cc2ccccc2-c2c[nH]c(=O)n21` was run?
A: -0.238%

Q: `O=C(c1ccc2c(=O)n(Cc3ccco3)c(=S)[nH]c2c1)N1CCCC1` was tested. Which “activity change” value did it give?
A: 4.46%

Q: How did the “activity change” value turn out when `N#Cc1ccc[n+](CC(=O)c2ccc(F)cc2)c1` was run?
A: 1.15%

Q: `Nc1ncnc2nnsc12` was tested. Which activity change, negative = substrate turnover did it give?
A: 7.52% [at 0.0914 µM]

Q: How did the activity change, negative = substrate turnover turn out when `Oc1ccc(Br)cc1C1C=C(c2ccc3c(c2)OCO3)NC(c2ccc(Cl)cc2)N1` (stereo not drawn) was run?
A: 6.51% [at 0.0914 µM]

Q: `COc1cc(CN(CC2CCCO2)C(=O)c2ccccc2F)cc(OC)c1OC` (stereo not drawn) was tested. Which “activity change” value did it give?
A: -0.795%

Q: For `ClC/C=C/C[n+]1ccccc1Cl`, which “activity change” value is on record?
A: -8.25%

Q: With `CCOC(=O)c1c(C)oc2ccc(N(C(=O)c3ccncc3)S(=O)(=O)c3ccc(CC)cc3)cc12` as the molecule, how does the “activity change” value read?
A: -5.68%

Q: For `CCCCC(CCCC)c1ccc(C=Nc2ccc(/C=C/c3ccnc4ccccc34)cc2)cc1`, which “activity change” value is on record?
A: -9.78%

Q: Which “activity change” value does the source give for `COc1cc(OC)c(/C=C/c2ccnc3ccccc23)c(OC)c1` here?
A: -0.93%

Q: With `CCOC(=O)c1cccc(NC(=O)c2cc(S(=O)(=O)N3CCCC(C)C3)cn2C)c1` (stereo not drawn) as the molecule, how does the “activity change” value read?
A: 2.95% [at 57.1 µM]

Q: For `O=C(Nc1ccccc1)c1ccccc1OCc1ccccc1`, which “activity change” value is on record?
A: -1.98%
